Values joined by “and” are separate entries in the source; they are usually repeats but may differ in a detail not shown here. Equal entries are not always repeated. Records with an inconclusive call do not appear. Where a structure was tested more than once in an assay, its records may differ in their call. Active and inactive are the calls of the source. Unless noted, the call rests on the fitted dose curve; in most records, active means well fitted curve in the direction sought with a large enough effect; inconclusive means small, poorly fitted or top-dose-only effect, or another doubt; inactive means no such curve, though single readings can be large; an effect the other way counts as inactive or inconclusive.

These results are taken from PubChem BioAssay (NCATS).

Assay [1] concerns Zika virus NS2B-NS3 protease. The experiment in a line: Primary screen GU AMC qHTS for Zika virus inhibitors (AID 1347154).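 Further: 0% = no-inhibitor control and -100% = no-enzyme control; nearly all actives have a fitted effect of over 70% in size.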 A digest of the protocol:
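Unlinked Zika NS2B hydrophilic domain–NS3 protease complex at 25 nM in 10 mM Tris-HCl pH 8.0, 0.01% Tween 20, with an AMC peptide substrate. Fluorescence change (340/450 nm) over 15 min at room temperature, normalized to controls, fitted to 4-parameter Hill.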
On the technique in general: qHTS replaces the single test concentration by a dilution series.

Assay [2] can be described thus: Primary qHTS for small molecule stabilizers of the endoplasmic reticulum resident proteome: Secreted ER Calcium Modulated Protein (SERCaMP) assay (AID 1508630). Further: on the % scale 0 is the no-effect control and ±100 the full control effect. A digest of the protocol: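 GLuc-SERCaMP-expressing SH-SY5Y cells, pretreated 16 h with compound, are challenged with thapsigargin to empty ER calcium stores; after 4 h, coelenterazine is added directly to the medium and luminescence is imaged.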

The target in assay [3] is Cytochrome P450 1A2 (Homo sapiens) (UniProt P05177). The experiment in a line: p450-cyp1a2 (AID 410; calls by dose curve; further: potency means the concentration at half of the fitted maximal effect;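 on activity change, negative = inhibition: -100% = full effect of reference inhibitor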). Summed up: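 Luminescent readout of luciferin formed from Luciferin-ME by human CYP1A2; data normalized against complete inhibition by 57 uM furafylline. Enzyme 20nM, substrate 100uM at Km, 100mM KPO4 buffer, 60 min reaction at room temperature.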
For assay [4], the target named is Glucocorticoid receptor (Homo sapiens) (UniProt P04150). The experiment in a line: GR-GFP Redistribution (AID 450;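 active means compounds whose dose series gives a full or clear partial fitted curve of increased nuclear translocation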; further: potency means the concentration at half of the fitted maximal effect). The settings on record: U2OS GR-GFP nuclear translocation, laser cytometry, 2 h.
Assay [5] has the same target. The experiment in a line: GR-EFC Redistribution (AID 451; calls by dose curve; further: potency means the concentration at half of the fitted maximal effect). The settings on record: CHO-K1 GR-EFC translocation, beta-gal luminescence, 2 h. A digest of the protocol: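 CHO-K1 cells expressing nuclear EA and GR-ED fragments of b-gal; compounds titrated up to 46 uM final, 2 h at 37 C. GR nuclear translocation read as complemented b-gal luminescence after 1 h RT detection.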

Assay [6] addresses Mitogen-activated protein kinase 10 (Mus musculus) (UniProt Q61831). The experiment in a line: JNK3 AlphaScreen Assay (AID 530; active means well fitted curve in either direction with a large enough effect, not every such curve was filed as active;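 further: kinase came from lysate of stimulated human HepG2 cells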; further: potency means the concentration at half of the fitted maximal effect). A digest of the protocol:
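Pre-activated (IL-1β/TNFα) JNK3 in HepG2 lysates phosphorylates biotin-GST-cJun(1-79), 10 uM ATP; anti-phospho-cJun(Ser73) AlphaScreen read at room temperature, pH 7.6 Tris buffer. Compounds pre-incubated 15 min as titrations.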
On the technique in general: In Alpha technology, singlet oxygen from a donor bead excites a nearby acceptor bead.

The target in assay [7] is 3',5'-cyclic-AMP phosphodiesterase 4B (Homo sapiens) (UniProt Q07343). Description: qHTS Assay for Inhibitors of PDE-IV (AID 607; active means well fitted activation curve with a large enough effect in the main read-out, with a control signal flat, not every such curve was filed as active; further: % of control where 0% means no effect). Summed up:
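The readout is membrane depolarisation from a cAMP-sensing CNG channel, detected with a potential dye at ex 535/em 590. Cells were HEK293-derived (endogenous PDE-IV) at 1000 cells/well, titrated up to 22.9 uM final.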

The target of assay [8] is Cytochrome P450 3A4 (Homo sapiens) (UniProt P08684). The experiment in a line: qHTS Assay for Activators of Cytochrome P450 3A4 (AID 885). Further: nearly all actives have a fitted effect of over 65% in size. Summed up:
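Steps: enzyme/substrate mix dispensed; compound added, 10 min RT; NADPH regeneration solution added, 60 min RT; luciferin detection buffer stops reaction; 20 min later luminescence measured.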

Assay [9] can be described thus: qHTS Assay for Lipid Storage Modulators (AID 1519; calls by dose curve). The note with it: Drosophila S3 cells, BODIPY lipid droplet/cell ratio, laser cytometry, cells loaded with oleic acid. A digest of the protocol:
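Cells seeded at 5,000 per well were treated with compounds over a concentration series and loaded with oleic acid (400 uM, as added). Lipid droplet fluorescence (488 nm excitation, 500-530 nm channel) was read by laser-scanning cytometry and normalized to 20 uM Triacsin C.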

Assay [10] concerns the target Ubiquitin carboxyl-terminal hydrolase 1 (Homo sapiens) (UniProt O94782). The experiment in a line: Inhibitors of USP1/UAF1: Pilot qHTS (AID 504865).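 Further: rhodamine fluorescence freed from ubiquitin-rhodamine substrate followed over time; top concentration of the series differs between compounds; on the % scale 0 is the no-effect control and ±100 the full control effect; nearly all actives have a fitted effect of over 35% in size.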 A digest of the protocol: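 In 50mM HEPES pH 7.8 containing 0.5mM EDTA, 1mM TCEP, 0.1 mg/ml BSA and 0.01% Tween-20, 1nM USP1/UAF1 is exposed to compound for 15 min, then Ub-Rho (150nM final) is added and fluorescence is read over time.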

The target in assay [11] is DNA dC->dU-editing enzyme APOBEC-3G (Homo sapiens) (UniProt Q9HC16). Description: qHTS for inhibitors of Vif-A3G interactions: Validation (AID 588379). Further: 0% is about no effect. Summed up:
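HeLa cells stably expressing Vif and A3G-eYFP, 700 cells/well, incubated overnight at 37 deg C, then exposed to compound overnight at 37 deg C. Inhibition of Vif-mediated degradation read as increased yellow fluorescence (Ex 488/Em 500-530) by laser-scanning cytometry.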

A short description of assay [12]: AP1 Signaling Pathway (AID 357; active means well fitted curve in either direction with a large enough effect, not every such curve was filed as active; further: on the % scale 0 is the no-effect control and ±100 the full control effect). The note with it: ME-180 AP-1-bla reporter, EGF-induced, beta-lactamase ratio, 5 h. A digest of the protocol: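 A ratiometric CCF4 readout (405 nm excitation; 460 and 530 nm emission) quantified AP-1-driven beta-lactamase in ME-180 cells after 5 h with compound and EC50 EGF; AC50 values were derived for activators and inhibitors.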

A short description of assay [13]: Stat Signaling Pathway (AID 446; active means well fitted curve in either direction with a large enough effect, not every such curve was filed as active;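 further: ME-180 cervical cancer cells given 40 pM IL-6 alongside compound; SIE-controlled beta-lactamase reporter measured as 460/530 nm FRET emission ratio; on the % scale 0 is the no-effect control and ±100 the full control effect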). The settings on record: ME-180 SIE beta-lactamase reporter, IL-6 stimulated, 5 h. Summed up:
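Screening format detects activators and inhibitors alike: ME-180 SIE-bla cells stimulated at 40 pM IL-6 for 5 hrs with compound, then dual-emission beta-lactamase read at 405 nm excitation.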

The target in assay [14] is Cytochrome P450 2C9 (Homo sapiens) (UniProt P11712). Description: qHTS Assay for Inhibitors and Substrates of Cytochrome P450 2C9 (AID 883). Further: nearly all actives have a fitted effect of over 60% in size. Further: potency means the concentration at half of the fitted maximal effect. A digest of the protocol: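 10nM CYP2C9 + 100uM Luciferin-H (=KM), 25mM KPO4; cpd 10 min 37C; NADPH regen, 60 min 37C; stop/detect with P450 Glo-Buffer 20 min; luminescence. Norm. to 57uM sulphaphenazole as full inhibition.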
For assay [15], the target named is Cytochrome P450 2D6 (Homo sapiens) (UniProt P10635). The experiment in a line: qHTS Assay for Inhibitors and Substrates of Cytochrome P450 2D6 (AID 891). Further: potency means the concentration at half of the fitted maximal effect; nearly all actives have a fitted effect of over 60% in size. Summed up: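 Human CYP2D6 (5 nM) with 30 uM Luciferin-ME EGE (at Km) in 100 mM KPO4, compound preincubated 10 min, then NADPH regeneration system for 60 min at room temperature. Luciferin read by luminescence; normalized to 1.43 uM quinidine.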

Assay [16] is described as follows: NFAT Signaling Pathway (AID 444; active means well fitted curve in either direction with a large enough effect, not every such curve was filed as active;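 further: carbachol stimulus at about its EC50 of 1 µM final; on the % scale 0 is the no-effect control and ±100 the full control effect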). The note with it: Jurkat NFAT-bla M1, carbachol, beta-lactamase ratio, 5 h; at 38 µM (top of the series). A digest of the protocol: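 Jurkat cells with NFAT-driven β-lactamase reporter and co-expressed M1 receptor, stimulated with carbachol (final 1 uM, ~EC50), compound titration, 5 h at 37 °C. CCF4 loaded 1 h at RT; 460/530 nm ratio gave %activity and AC50.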

For assay [17], the target named is Pyruvate kinase (Leishmania mexicana) (UniProt Q27686). The experiment in a line: qHTS Validation Assay for Inhibitors of Leishmania Mexicana Pyruvate Kinase (AID 945).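 Further: 0% = DMSO only neutral control wells.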 A digest of the protocol: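 Read-out: luminescence from PKLight stop/detection reagent, data normalized to DMSO. Reaction: 0.2 nM E451W LmPYK, 0.5 mM PEP, 0.1 mM ADP, pH 7.2, 1 h room temperature.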

The target of assay [18] is Pyruvate kinase PKM (Homo sapiens) (UniProt P14618). The experiment in a line: qHTS Assay for Activators of Human Muscle Pyruvate Kinase (AID 954; active means well fitted curve in the direction sought with a large enough effect, not every such curve was filed as active;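 further: 0% = uninhibited enzyme and -100% = no enzyme or full thiadiazolimine inhibition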). Summed up:
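Reaction: 0.1 nM purified PKM2 with 0.5 mM phosphoenolpyruvate and 0.1 mM ADP, room temperature, 1 h. Readout: luciferase-based ATP luminescence after stop reagent. Activators judged against a 0.3 nM enzyme column.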

Assay [19] has as its target alpha-glucosidase (Oryza sativa, rice) (UniProt Q653V4). The experiment in a line: Counterscreen for Glucocerebrosidase Inhibitors: qHTS Assay for Rice alpha-Glucosidase at pH 5.0 (AID 997).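 Further: 0% = full activity with enzyme and -100% = basal without enzyme.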 A digest of the protocol:
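Rice alpha-glucosidase (4 nM final) with 400 uM 4-methylumbelliferyl-alpha-D-glucopyranoside in citrate buffer pH 5.0, 20 min at room temperature, stopped at pH 10; fluorescence 365/440 nm, compounds 0.7 nM–77 uM, AC50 from Hill fits.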
Background: Counterscreens check selectivity or assay interference.

The mark [20] stands for this setting: measured here: cell count channel max response.
[21] abbreviates: measured here: lipid channel max response.

Chain of Cytochrome P450 2D6 (Homo sapiens) (P10635 whole entry, looked up): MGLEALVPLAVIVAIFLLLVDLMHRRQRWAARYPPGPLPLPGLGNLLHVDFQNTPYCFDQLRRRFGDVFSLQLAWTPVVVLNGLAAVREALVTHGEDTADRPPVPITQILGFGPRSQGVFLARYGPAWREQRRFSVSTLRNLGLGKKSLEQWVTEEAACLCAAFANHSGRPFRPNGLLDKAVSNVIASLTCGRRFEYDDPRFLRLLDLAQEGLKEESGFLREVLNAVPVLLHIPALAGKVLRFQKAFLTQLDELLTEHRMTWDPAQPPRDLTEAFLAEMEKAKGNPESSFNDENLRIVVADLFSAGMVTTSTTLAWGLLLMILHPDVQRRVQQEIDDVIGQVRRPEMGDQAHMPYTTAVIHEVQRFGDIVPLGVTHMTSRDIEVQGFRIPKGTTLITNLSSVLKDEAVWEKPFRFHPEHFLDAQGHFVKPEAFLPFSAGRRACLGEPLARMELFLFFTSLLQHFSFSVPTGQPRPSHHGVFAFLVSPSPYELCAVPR
Chain of Ubiquitin carboxyl-terminal hydrolase 1 (Homo sapiens) (O94782 whole entry, looked up): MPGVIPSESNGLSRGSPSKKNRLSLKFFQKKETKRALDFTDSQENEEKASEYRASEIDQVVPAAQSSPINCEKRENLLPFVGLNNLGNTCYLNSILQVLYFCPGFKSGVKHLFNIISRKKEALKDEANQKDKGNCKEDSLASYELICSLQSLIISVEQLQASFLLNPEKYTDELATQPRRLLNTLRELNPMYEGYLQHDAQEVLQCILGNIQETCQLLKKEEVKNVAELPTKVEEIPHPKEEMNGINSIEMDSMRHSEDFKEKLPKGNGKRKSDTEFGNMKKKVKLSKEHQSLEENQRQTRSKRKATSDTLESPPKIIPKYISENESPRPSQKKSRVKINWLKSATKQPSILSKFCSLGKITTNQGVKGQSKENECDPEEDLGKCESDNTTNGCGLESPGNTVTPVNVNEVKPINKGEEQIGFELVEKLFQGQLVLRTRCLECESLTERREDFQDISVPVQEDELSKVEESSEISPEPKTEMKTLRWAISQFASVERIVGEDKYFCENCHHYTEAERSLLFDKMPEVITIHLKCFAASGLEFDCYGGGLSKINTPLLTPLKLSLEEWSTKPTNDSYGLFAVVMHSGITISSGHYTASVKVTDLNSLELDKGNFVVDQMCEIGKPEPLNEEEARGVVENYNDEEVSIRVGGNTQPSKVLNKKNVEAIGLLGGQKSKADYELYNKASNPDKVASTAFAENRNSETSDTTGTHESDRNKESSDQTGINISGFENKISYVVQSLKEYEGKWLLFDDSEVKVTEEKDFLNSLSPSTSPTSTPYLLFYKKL
Chain of Cytochrome P450 1A2 (Homo sapiens) (P05177 whole entry, looked up): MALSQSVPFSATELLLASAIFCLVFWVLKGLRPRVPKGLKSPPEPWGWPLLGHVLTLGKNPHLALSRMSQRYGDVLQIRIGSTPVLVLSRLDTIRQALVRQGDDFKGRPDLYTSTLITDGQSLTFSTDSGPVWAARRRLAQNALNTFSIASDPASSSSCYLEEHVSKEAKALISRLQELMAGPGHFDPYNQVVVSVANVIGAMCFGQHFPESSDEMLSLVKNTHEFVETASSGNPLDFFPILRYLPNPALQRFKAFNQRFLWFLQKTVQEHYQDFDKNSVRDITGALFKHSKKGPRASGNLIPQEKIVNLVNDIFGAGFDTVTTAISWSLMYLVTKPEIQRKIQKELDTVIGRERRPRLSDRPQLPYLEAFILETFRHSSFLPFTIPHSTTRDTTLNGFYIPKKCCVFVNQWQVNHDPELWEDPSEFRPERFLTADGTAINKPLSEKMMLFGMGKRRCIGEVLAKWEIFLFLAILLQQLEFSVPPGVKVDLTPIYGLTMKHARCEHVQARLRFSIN
Chain of DNA dC->dU-editing enzyme APOBEC-3G (Homo sapiens) (Q9HC16 whole entry, looked up): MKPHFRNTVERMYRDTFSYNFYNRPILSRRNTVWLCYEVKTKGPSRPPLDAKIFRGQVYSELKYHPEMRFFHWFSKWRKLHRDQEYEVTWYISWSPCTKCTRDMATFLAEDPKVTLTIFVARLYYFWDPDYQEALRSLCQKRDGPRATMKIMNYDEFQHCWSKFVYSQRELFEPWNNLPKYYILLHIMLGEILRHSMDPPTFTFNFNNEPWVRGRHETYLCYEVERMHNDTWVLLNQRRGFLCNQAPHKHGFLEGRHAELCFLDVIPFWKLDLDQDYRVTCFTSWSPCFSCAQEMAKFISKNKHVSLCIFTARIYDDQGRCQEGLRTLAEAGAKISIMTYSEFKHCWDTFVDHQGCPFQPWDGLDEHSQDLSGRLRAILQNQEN
Chain of Glucocorticoid receptor (Homo sapiens) (P04150 whole entry, looked up, the tested form may be a part): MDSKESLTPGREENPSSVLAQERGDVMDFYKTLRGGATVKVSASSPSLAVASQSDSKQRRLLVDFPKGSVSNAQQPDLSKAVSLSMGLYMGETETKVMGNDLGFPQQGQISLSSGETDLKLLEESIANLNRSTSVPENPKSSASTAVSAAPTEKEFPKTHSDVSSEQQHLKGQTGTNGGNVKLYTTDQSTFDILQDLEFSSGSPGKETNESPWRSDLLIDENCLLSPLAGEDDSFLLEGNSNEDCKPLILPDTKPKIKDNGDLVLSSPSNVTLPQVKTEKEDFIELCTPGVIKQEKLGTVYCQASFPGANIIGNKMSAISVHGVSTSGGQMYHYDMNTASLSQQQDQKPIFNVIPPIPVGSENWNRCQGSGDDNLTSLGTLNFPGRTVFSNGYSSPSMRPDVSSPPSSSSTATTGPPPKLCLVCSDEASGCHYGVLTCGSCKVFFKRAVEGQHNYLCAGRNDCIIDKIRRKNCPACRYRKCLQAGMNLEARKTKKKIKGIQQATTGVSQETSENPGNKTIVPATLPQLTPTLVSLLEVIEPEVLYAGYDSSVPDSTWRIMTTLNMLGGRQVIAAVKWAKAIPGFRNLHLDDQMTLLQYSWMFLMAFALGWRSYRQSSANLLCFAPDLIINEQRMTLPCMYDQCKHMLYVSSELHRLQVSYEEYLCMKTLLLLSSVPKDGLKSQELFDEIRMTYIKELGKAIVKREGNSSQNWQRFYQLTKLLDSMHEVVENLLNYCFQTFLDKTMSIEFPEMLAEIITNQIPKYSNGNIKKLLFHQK
Chain of 3',5'-cyclic-AMP phosphodiesterase 4B (Homo sapiens) (Q07343 whole entry, looked up): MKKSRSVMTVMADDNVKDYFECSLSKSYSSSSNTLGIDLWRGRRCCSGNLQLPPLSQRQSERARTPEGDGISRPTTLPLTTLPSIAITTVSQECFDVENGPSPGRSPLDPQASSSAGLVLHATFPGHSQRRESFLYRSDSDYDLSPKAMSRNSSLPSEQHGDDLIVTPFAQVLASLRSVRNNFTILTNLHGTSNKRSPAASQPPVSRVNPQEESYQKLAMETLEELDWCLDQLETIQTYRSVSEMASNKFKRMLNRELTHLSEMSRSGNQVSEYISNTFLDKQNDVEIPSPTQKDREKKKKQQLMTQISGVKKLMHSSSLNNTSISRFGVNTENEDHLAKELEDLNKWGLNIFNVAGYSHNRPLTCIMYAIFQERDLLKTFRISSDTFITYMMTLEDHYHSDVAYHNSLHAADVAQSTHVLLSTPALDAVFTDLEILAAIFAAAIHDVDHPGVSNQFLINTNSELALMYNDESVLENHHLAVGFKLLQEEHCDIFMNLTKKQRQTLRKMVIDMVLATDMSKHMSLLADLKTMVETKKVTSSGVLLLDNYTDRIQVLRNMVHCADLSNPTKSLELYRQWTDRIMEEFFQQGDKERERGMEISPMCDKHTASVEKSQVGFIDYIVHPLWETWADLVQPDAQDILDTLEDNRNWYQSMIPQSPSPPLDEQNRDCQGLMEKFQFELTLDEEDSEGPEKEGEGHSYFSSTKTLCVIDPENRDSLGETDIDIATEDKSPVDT
Chain of Cytochrome P450 2C9 (Homo sapiens) (P11712 whole entry, looked up): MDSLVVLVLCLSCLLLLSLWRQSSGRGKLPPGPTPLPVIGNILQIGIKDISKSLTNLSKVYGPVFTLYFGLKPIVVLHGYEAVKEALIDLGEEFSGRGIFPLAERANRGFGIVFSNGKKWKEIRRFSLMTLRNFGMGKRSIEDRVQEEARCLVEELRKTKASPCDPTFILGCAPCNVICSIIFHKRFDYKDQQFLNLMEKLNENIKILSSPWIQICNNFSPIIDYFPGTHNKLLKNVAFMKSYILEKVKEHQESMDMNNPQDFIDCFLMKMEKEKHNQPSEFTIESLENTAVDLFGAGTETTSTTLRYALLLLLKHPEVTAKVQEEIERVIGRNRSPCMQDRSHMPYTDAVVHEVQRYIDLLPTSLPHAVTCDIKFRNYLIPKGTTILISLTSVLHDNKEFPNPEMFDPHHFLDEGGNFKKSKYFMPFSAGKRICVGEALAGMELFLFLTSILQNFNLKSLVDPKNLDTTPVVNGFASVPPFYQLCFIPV
Chain of Cytochrome P450 3A4 (Homo sapiens) (P08684 whole entry, looked up): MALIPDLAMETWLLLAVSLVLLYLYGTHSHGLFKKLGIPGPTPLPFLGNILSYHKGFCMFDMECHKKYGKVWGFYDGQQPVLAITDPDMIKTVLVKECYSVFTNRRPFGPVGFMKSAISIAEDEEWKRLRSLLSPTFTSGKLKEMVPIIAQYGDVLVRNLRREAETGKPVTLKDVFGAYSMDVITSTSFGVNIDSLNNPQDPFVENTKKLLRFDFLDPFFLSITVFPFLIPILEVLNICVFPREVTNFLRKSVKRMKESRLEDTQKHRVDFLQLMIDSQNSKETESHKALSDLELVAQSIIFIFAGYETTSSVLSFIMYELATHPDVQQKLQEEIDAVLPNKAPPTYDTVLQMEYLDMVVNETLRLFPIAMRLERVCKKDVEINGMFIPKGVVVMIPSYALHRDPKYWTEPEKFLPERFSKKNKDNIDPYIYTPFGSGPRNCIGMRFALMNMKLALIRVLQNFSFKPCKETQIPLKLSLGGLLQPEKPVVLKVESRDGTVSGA

On to `Cc1ccc2c(c1)C(=O)C1(O)CCN(c3ccccc3)C1=N2` (stereo not given), for which the Potency result in assay [1] and in [2] was “inactive” in each case.

Turning to `CCCCC/C=C\C/C=C\C/C=C\C/C=C\CCCC(=O)O[C@@H](CO)COC(=O)CCCCCCCCCCCCCCCCC`, the activity change, negative = inhibition in assay [1] was 6.26% [at 6.83 µM] (inactive); in assay [2], -0.0647% [at 3.88 µM] (inactive).

Consider `O=c1oc(-c2ccc(C(F)(F)F)cc2)nn1Cc1cc(Cl)ccc1O`, for which the Potency result in assay [1] and in [2] was “inactive” throughout.

For the molecule `C[C@H](NC[C@H](O)CP(=O)(O)CC1CCCCC1)c1ccc(Cl)c(Cl)c1`, the Potency in assay [3] is 39.8 µM (active); in assay [4], > 46 µM (inactive); in assay [5], > 46 µM (inactive). Also, the Potency entry in [6], in [7], in assay [8], in [10], in assay [11] and in assay [1] was “inactive” in each case. The Potency result in assay [2] was “inactive”. Further, the activity change, negative = inhibition in assay [9] (at 57.5 µM (top of the series)) was 4.93% (inactive). Also, the max response in assay [9] (setting [20]) was found to be 9.04%; in [9] (setting [21]) it was 17.2%.

Consider `CO[C@@]12C[C@@H](COC(=O)c3cncc(Br)c3)CN(C)[C@H]1Cc1cn(C)c3cccc2c13`, for which the activity change, negative = inhibition is -12% (inactive) in [12] (at 17.2 µM (top of the series)) and -0.393% (inactive) in assay [9] (at 25.7 µM (top of the series)). In addition, the Potency in assay [3] is 5.01 µM (active) and 15.8 µM (active) and 39.8 µM (active); in assay [4], > 20.6 µM (inactive) and > 46 µM (inactive); in [5], > 20.6 µM (inactive) and > 46 µM (inactive); in [6], “inactive and 3.16 µM (active)”; in assay [15], 39.8 nM (active) and 2.5 nM (active) and 20 nM (active). Further, the activity, negative = inhibition in [13] (at 17.2 µM (top of the series)) was -10.5% (inactive). In addition, the Potency result in assay [14], in assay [8], in assay [11], in assay [1] and in [2] was “inactive” each time. Further, the max response is -7.54% in assay [9] (setting [20]) and -4.61% in [9] (setting [21]).

Regarding `CC(C)SC(=N)N`, the Potency entry in [3], in assay [6], in [7], in assay [10], in [11] and in assay [1] was “inactive” each time. In addition, the Potency entry in [2] was “inactive”. Further, the Potency in [4] and in [5] was > 46 µM (inactive) in each case. The activity change, negative = inhibition in assay [9] (at 57.5 µM (top of the series)) was -0.874% (inactive). For the same molecule, the figures for the max response in [9] (setting [20]) and in [9] (setting [21]) were 1.11% and -3.81%, respectively.

On to `C[C@](N)(C(=O)O)c1ccc(-c2nn[nH]n2)cc1`, for which the Potency is 39.8 µM (active) in assay [3], > 46 µM (inactive) in assay [4] and > 46 µM (inactive) in assay [5]. Also, the Potency entry in assay [6], in assay [10], in assay [11], in assay [1] and in assay [2] was “inactive” throughout. Besides, the activity change, negative = inhibition in assay [9] (at 57.5 µM (top of the series)) is 7.08% (inactive). For the same molecule, the max response is 7.75% in assay [9] (setting [20]) and 14.3% in assay [9] (setting [21]).

Turning to `N[C@H](CCC(=O)N[C@H](CSN=O)C(=O)NCC(=O)O)C(=O)O`, the activity change, negative = inhibition was -9.57% (inactive) in assay [12] (at 38 µM (top of the series)), 0.964% (inactive) in assay [16] and 1.5% (inactive) in assay [9] (at 57.5 µM (top of the series)). Besides, the Potency entry in assay [3], in assay [6], in [7], in assay [17], in assay [11] and in assay [1] was “inactive” in each case. Further, in assay [2], the Potency entry is “inactive”. The activity, negative = inhibition in assay [13] (at 38 µM (top of the series)) was 14.7% (inactive). Moreover, the figures for the Potency in assay [4], in assay [5] and in [14] were > 46 µM (inactive), > 46 µM (inactive) and 5.01 µM (active), respectively. Also, the molecule was called inactive in [18] and in assay [19]. The max response came out at 13.2% in [9] (setting [20]) and 16.6% in assay [9] (setting [21]).
